Entries with a potency or affinity are not part of this list. Activity calls are given as the source filed them. How the calls were made is not given here.
Assay: OVCAR4 cell viability loss – plate reader, dry powder, SA11, cytotoxicity control for PAX8 inhibitor project, dose response (AID 743150)
Details: series mostly up to 35 µM

Row | Compound | outcome
1 | C[C@H](CO)N1C[C@H](C)[C@@H](CN(C)Cc2ccc(C(F)(F)F)cc2)Oc2ccc(NS(=O)(=O)c3ccc(Cl)cc3)cc2CC1=O | inactive
2 | O=C1/C(=C/c2ccccc2F)SC(=S)N1CC(=O)N1CCCCC1c1cccnc1 (stereo unspecified) | inactive
3 | C[C@H](CO)N1C[C@H](C)[C@@H](CN(C)Cc2ccc(C(F)(F)F)cc2)OCCCC[C@H](C)Oc2ccc(NS(=O)(=O)c3ccc(F)cc3)cc2C1=O | inactive
4 | O=C(N1CCCCC1)[C@@]1(CCS(=O)(=O)c2ccccc2)N=C(c2ccc(OCCCO)cc2)O[C@H]1c1ccccc1 | inactive
5 | O=C(NCCc1ccccc1)c1ccc2c(c1)OCCCO2 | inactive
6 | CCCC#Cc1ccc([C@@H]2[C@H](C#N)N(S(=O)(=O)c3cccc(F)c3)[C@H]2CO)cc1 | inactive
7 | O=C(/C=C/c1ccccc1)Nc1cccc(C(=O)O)c1 | inactive
8 | N#C[C@@H]1[C@H](c2ccc(C#Cc3ccc(F)cc3)cc2)[C@@H](CO)N1C(=O)Nc1ccc(F)cc1 | inactive
9 | COc1cccc(C#Cc2ccc([C@H]3[C@@H](C#N)N(C(=O)c4ccccn4)[C@@H]3CO)cc2)c1 | inactive
10 | O=C(CN1C(=O)c2ccccc2S1(=O)=O)c1ccc(Cl)cc1Cl | inactive
11 | N#C[C@@H]1[C@@H](c2ccc(-c3ccccc3F)cc2)[C@@H](CO)N1C(=O)C1CCC1 | inactive
12 | N#C[C@H]1N[C@H](CO)[C@@H]1c1ccc(C#Cc2ccccc2F)cc1 | inactive
13 | C[C@H](CO)N1C[C@H](C)[C@@H](CN(C)S(=O)(=O)c2ccc(-c3ccccc3)cc2)OCc2cn(nn2)CCCC1=O | inactive
14 | CCCC#Cc1ccc([C@@H]2[C@@H](C#N)N(C(=O)C3CCCCC3)[C@H]2CO)cc1 | inactive
15 | CC(C)c1cc(C(=O)OCC(=O)N2CCN(C(=O)c3ccco3)CC2)c(O)c(C(C)C)c1 | inactive
16 | CCSCCc1nnc(NC(=O)Nc2cccc(C(F)(F)F)c2)s1 | inactive

Row | Compound | outcome
17 | C[C@@H]1CN([C@H](C)CO)C(=O)CCCn2nncc2CO[C@H]1CN(C)Cc1ccc(Oc2ccccc2)cc1 | inactive
18 | Cc1nc2sc(C(c3ccco3)N3CCN(C(c4ccccc4)c4ccccc4)CC3)c(O)n2n1 (stereo unspecified) | inactive
19 | COc1ccccc1C#Cc1ccc([C@H]2[C@@H](CO)N(C(=O)C3CCCC3)[C@H]2C#N)cc1 | inactive
20 | CCCn1c(C)cc(C(=O)CN2C(=O)c3ccccc3S2(=O)=O)c1C | inactive
21 | C[C@H](CO)N1C[C@H](C)[C@@H](CN(C)Cc2ccc(-c3ccccc3)cc2)Oc2ccc(NC(=O)C3CC3)cc2CC1=O | inactive
22 | N#C[C@H]1[C@@H](c2ccc(C#CC3CCCCC3)cc2)[C@@H](CO)N1S(=O)(=O)c1ccccc1 | inactive
23 | C[C@H](CO)N1C[C@H](C)[C@@H](CN(C)Cc2ccc(-c3ccccc3)cc2)Oc2ccc(NS(=O)(=O)c3ccccc3)cc2CC1=O | inactive
24 | C[C@@H]1CN([C@H](C)CO)C(=O)CCCn2cc(nn2)CO[C@H]1CN(C)C(=O)Nc1ccc(-c2cccs2)cc1 | inactive
25 | COc1ccc(S(=O)(=O)N2CCCCN3[C@H](CO)[C@H](c4ccc(C#CC(C)C)cc4)[C@H]3C2)cc1 | inactive
26 | CN(C)CCCN(C(=O)CCOc1ccccc1)c1nc2c(F)cccc2s1 | inactive
27 | O=C(CN1C(=O)c2ccccc2S1(=O)=O)c1ccccc1Cl | inactive
28 | COc1cccc(C#Cc2ccc([C@H]3[C@@H](CO)N(C(=O)c4ccccn4)[C@H]3C#N)cc2)c1 | inactive
29 | O=C1/C(=C/c2cccc(Br)c2)SC(=S)N1CCC(=O)N(CCO)c1ccccc1 | inactive
30 | COc1cccc(C#Cc2ccc([C@@H]3[C@@H](C#N)N(C(=O)C4CCCC4)[C@@H]3CO)cc2)c1 | inactive
31 | CCc1ccc(/C=C2\SC(=S)N(CCCC(=O)N(CCO)c3ccccc3)C2=O)cc1 | inactive

From PubChem BioAssay AID743150 (Broad Institute, 2013)
